The values below come from PubChem BioAssay (EPA / NIEHS).

Experiment [1] in a line: ATG_CRE_CIS: Attagene CIS-FACTORIAL HepG2 Assay for human cAMP Responsive Element (CRE) binding protein 3 (AID 2282926). Conditions: HepG2 CRE cis-reporter, Attagene multiplexed mRNA; actives raise or lower the signal. The method, boiled down: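 Capillary electrophoresis of 6-FAM-labelled, HpaI-digested PCR products quantified reporter transcripts. These came from HepG2 transiently transfected with cis-element reporters and exposed to test chemicals for 24 hours, with DMSO defining baseline activity.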

Experiment [2] can be described thus: ATG_CMV_CIS: Attagene CIS-FACTORIAL HepG2 Assay for human CMV (Internal Marker) (AID 2282928).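 Further: endpoint acts as a background internal control marker rather than a target.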 Conditions: HepG2 CMV promoter reporter, transcription factor profiling; actives raise or lower the signal. The method, boiled down: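 24 h chemical treatment, HepG2 with transient multi-reporter transfection; RNA → oligo(dT) RT → PCR → 6-FAM extension → HpaI digest → CE fluorescence. Bidirectional fit, DMSO negative control.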

Experiment [3] can be described thus: ATG_DR4_LXR_CIS: Attagene CIS-FACTORIAL HepG2 Assay for human Liver X Receptor (LXR), DR4 submotif (AID 2282929). Conditions: HepG2 Attagene DR4 cis-reporter, mRNA transcription; actives raise or lower the signal. In outline: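 Transiently transfected HepG2 liver cells; cis-regulated reporters; 24 h dosing. RT-PCR plus CE read-out of reporter mRNA. DMSO baseline, bidirectional curve fitting.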

Experiment [4] deals with Aryl hydrocarbon receptor (Homo sapiens) (UniProt P35869). In words: ATG_Ahr_CIS: Attagene CIS-FACTORIAL HepG2 Assay for human Aryl Hydrocarbon Receptor (Ahr) (AID 2282930). Conditions: HepG2 AhR cis-factorial reporter transcription; actives raise or lower the signal. In outline: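 HepG2 cells transiently transfected with cis-element-driven multiplexed reporter units; endogenous AhR activity read as reporter mRNA 24 h after dosing, via RT-PCR, 6-FAM labelling, HpaI digestion and capillary electrophoresis. Bidirectional fit relative to DMSO.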

Experiment [5] can be described thus: ATG_AP_1_CIS: Attagene CIS-FACTORIAL HepG2 Assay for human Activator Protein 1 (AP-1) (AID 2282931). Conditions: HepG2 Attagene cis-factorial AP-1 reporter mRNA; actives raise or lower the signal. The method, boiled down:
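We transfected HepG2 cells transiently with a set of cis-regulated reporter transcription units, dosed them for 24 h, and quantified reporter mRNA via RT-PCR and capillary electrophoresis, scoring gain or loss of signal relative to DMSO.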

Experiment [6] in a line: ATG_AP_2_CIS: Attagene CIS-FACTORIAL HepG2 Assay for human Activator Protein 2 (AP-2) (AID 2282932). Conditions: HepG2 AP-2 cis-reporter, Attagene transcription factor profiling; actives raise or lower the signal. The method, boiled down: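 Read-out: fluorescent reporter mRNA via RT-PCR and capillary electrophoresis, 24 h post-dose in transiently transfected HepG2. Endogenous factors drive cis-promoter reporters; gain or loss of signal fitted bidirectionally against DMSO.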

A short description of experiment [7]: ATG_BRE_CIS: Attagene CIS-FACTORIAL HepG2 Assay for human Bone Morphogenetic Protein (BMP) Response Element (BRE) (AID 2282933). Conditions: HepG2 BMP response element reporter, Attagene transcription factor profiling; actives raise or lower the signal. The method, boiled down:
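Endogenous transcription factor activity at a BMP response element was monitored in transfected HepG2 cells 24 h after dosing. Fluorescent RT-PCR products were resolved by capillary electrophoresis, and activity was fitted in both directions versus DMSO.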

Experiment [8] has as its target Retinoic acid receptor alpha (Homo sapiens) (UniProt P10276). Put plainly: ATG_DR5_RAR_CIS: Attagene CIS-FACTORIAL HepG2 Assay for human Retinoic Acid Receptor Alpha (RARE), DR5 submotif (AID 2282934). Conditions: HepG2 Attagene cis-factorial RARE DR5 reporter, mRNA; actives raise or lower the signal. The method, boiled down:
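HepG2 cells transiently transfected with multiplexed reporter units; DR5 cis-element drives reporter through endogenous transcription factors. After 24 h dosing, reporter mRNA quantified by RT-PCR, fluorescent labeling, HpaI digestion and capillary electrophoresis; bidirectional fitting versus DMSO.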

The target in experiment [9] is Transcription factor E2F1 (Homo sapiens) (UniProt Q01094). In words: ATG_E2F_CIS: Attagene CIS-FACTORIAL HepG2 Assay for human E2F Transcription Factor 1 (AID 2282935). Conditions: HepG2 Attagene cis-reporter, E2F reporter RNA transcripts; actives raise or lower the signal. In outline: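 Transient MRTU transfection of HepG2; 24 h compound exposure; RNA → oligo(dT) RT → PCR → FAM label → HpaI cut → CE fluorescence. Gain/loss of signal fit against DMSO.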

The nature of experiment [10]: ATG_E_Box_CIS: Attagene CIS-FACTORIAL HepG2 Assay for human Enhancer Box (E-box) (AID 2282936). Conditions: HepG2 E-box cis-reporter transcription, actives raise or lower the signal. In outline: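 Transiently transfected HepG2, endogenous TF-driven reporters, 24 h dosing. Readout: RT-PCR plus capillary electrophoresis of fluorescent reporter fragments. Gain or loss of signal fitted bidirectionally against DMSO baseline.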

Experiment [11] is described as follows: ATG_M_61_CIS: Attagene CIS-FACTORIAL HepG2 Assay for M61 Transcription Factor (Internal Marker) (AID 2282937). Conditions: HepG2 Attagene CIS-FACTORIAL M61 internal marker reporter; actives raise or lower the signal. The method, boiled down:
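Multiplexed reporter mRNA assay, HepG2 human hepatoma cells, 24 h treatment. Signal: FAM-labelled, HpaI-digested RT-PCR fragments by CE. Fit: bidirectional, baseline DMSO.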

A short description of experiment [12]: ATG_EGR_CIS: Attagene CIS-FACTORIAL HepG2 Assay for human Early Growth Response 1 (EGR1) (AID 2282938). Conditions: HepG2 Attagene CIS-FACTORIAL EGR reporter mRNA; actives raise or lower the signal. In outline: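 Multiplexed cis-reporter system in human hepatoma HepG2 cells, transiently transfected. Cells are dosed for 24 h; reporter transcripts are amplified, fluorescently tagged and sized by capillary electrophoresis, with DMSO as negative control.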

A short description of experiment [13]: ATG_M_19_CIS: Attagene CIS-FACTORIAL HepG2 Assay for M19 Transcription Factor (Internal Marker) (AID 2282939). Conditions: HepG2 Attagene CIS-FACTORIAL M19 internal marker reporter; actives raise or lower the signal. The method, boiled down: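 Background-control endpoint from a multiplexed HepG2 reporter panel. Cells carrying cis-regulated reporter constructs are treated 24 h, then reporter transcripts are amplified, fluorescently labelled and sized by capillary electrophoresis. DMSO defines baseline.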

Experiment [14] can be described thus: ATG_Ets_CIS: Attagene CIS-FACTORIAL HepG2 Assay for human Erythroblast Transformation Specific (ETS) (AID 2282941). Conditions: HepG2 ETS cis-reporter transcription, actives raise or lower the signal. The method, boiled down: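 Cis-regulated reporter mRNA induction in HepG2 (transient transfection), 24 h exposure, RT-PCR plus capillary electrophoresis detection; DMSO serves as negative control and baseline.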

Experiment [15] addresses Hepatocyte nuclear factor 3-beta (Homo sapiens) (UniProt Q9Y261). Put plainly: ATG_FoxA2_CIS: Attagene CIS-FACTORIAL HepG2 Assay for human Forkhead box A2 (FOXA2) (AID 2282942). Conditions: HepG2 cis-reporter transcription factor activity, 24 h; actives raise or lower the signal. The method, boiled down:
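Multiplexed cis-element reporter assay in transiently transfected HepG2. Twenty-four hours post-dosing, RNA was reverse-transcribed, amplified, FAM-labelled, HpaI-digested and separated by CE. Activity gain or loss relative to DMSO.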

Experiment [16] is described as follows: ATG_FoxO_CIS: Attagene CIS-FACTORIAL HepG2 Assay for human Forkhead box O (FoxO) (AID 2282943). Conditions: HepG2 Attagene cis-reporter, FoxO element, mRNA; actives raise or lower the signal. In outline: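 HepG2 cells transiently transfected with cis-element-driven reporter units report endogenous FoxO activity. After 24 h chemical exposure, reporter mRNA quantified by RT-PCR, fluorescent labeling, HpaI digestion and capillary electrophoresis; bidirectional fit versus DMSO.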

Experiment [17] can be described thus: ATG_GATA_CIS: Attagene CIS-FACTORIAL HepG2 Assay for human GATA Binding Protein (AID 2282944). Conditions: HepG2 GATA cis-element reporter, Attagene multiplex mRNA; actives raise or lower the signal. The method, boiled down: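 Endogenous transcription factor activity was captured through cis-promoter-driven reporters in transfected HepG2 cells. After 24 h exposure, reporter transcripts were quantified by RT-PCR with fluorescent capillary electrophoresis, and responses fitted both directions against DMSO.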

The nature of experiment [18]: ATG_GLI_CIS: Attagene CIS-FACTORIAL HepG2 Assay for human Zinc Finger Protein GLI1 (AID 2282945). Conditions: HepG2, Attagene cis-factorial reporter mRNA, GLI element; actives raise or lower the signal. The method, boiled down: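 Transiently transfected HepG2 cells report endogenous transcription factor activity via cis-element-driven reporter units. After 24 h compound exposure, reporter mRNA was measured by RT-PCR with capillary electrophoresis; bidirectional fitting against DMSO baseline.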

Experiment [19] has as its target CCAAT/enhancer-binding protein beta (Homo sapiens) (UniProt P17676). In words: ATG_C_EBP_CIS: Attagene CIS-FACTORIAL HepG2 Assay for human CCAAT/Enhancer Binding Protein (C/EBP) beta (AID 2282927). Conditions: HepG2 Attagene cis-factorial transcription factor reporter; actives raise or lower the signal. In outline:
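HepG2 transiently transfected with multiplexed reporter units under cis-regulatory promoters reporting endogenous C/EBPb activity. After 24 h exposure, reporter mRNA assayed by RT-PCR, fluorescent labelling, HpaI digestion and capillary electrophoresis; bidirectional fitting versus DMSO.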

Experiment [20] can be described thus: ATG_ERE_CIS: Attagene CIS-FACTORIAL HepG2 Assay for Estrogen Response Element (ERE) (AID 2282940). Conditions: HepG2 ERE cis-reporter, Attagene RNA transcript; actives raise or lower the signal. In outline:
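Cells used were human hepatoma HepG2, transfected with multiple reporter transcription units under cis-regulatory promoters. Reporter mRNA, read 24 h post-dosing via fluorescent RT-PCR products on capillary electrophoresis, was fitted bidirectionally relative to DMSO.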

Activity calls are given as the source filed them. How the source made its calls: active means hit-call score of the fitted dose curve at least 0.9, where 1 is the maximum; inactive means score below 0.9.

Sequence of Hepatocyte nuclear factor 3-beta (Homo sapiens) (Q9Y261 whole entry, looked up): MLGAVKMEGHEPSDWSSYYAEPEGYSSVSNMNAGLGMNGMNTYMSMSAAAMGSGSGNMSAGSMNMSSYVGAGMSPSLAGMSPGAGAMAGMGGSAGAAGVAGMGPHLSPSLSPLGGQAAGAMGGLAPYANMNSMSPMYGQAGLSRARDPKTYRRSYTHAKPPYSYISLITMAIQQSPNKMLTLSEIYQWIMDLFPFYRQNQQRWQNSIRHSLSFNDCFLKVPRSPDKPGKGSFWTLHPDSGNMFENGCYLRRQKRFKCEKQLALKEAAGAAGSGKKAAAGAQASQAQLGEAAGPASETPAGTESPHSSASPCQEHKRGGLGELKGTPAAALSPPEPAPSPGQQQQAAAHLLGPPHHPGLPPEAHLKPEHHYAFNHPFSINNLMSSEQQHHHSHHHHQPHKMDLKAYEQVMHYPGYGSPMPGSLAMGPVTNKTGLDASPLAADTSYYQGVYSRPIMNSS
Sequence of Aryl hydrocarbon receptor (Homo sapiens) (P35869 whole entry, looked up): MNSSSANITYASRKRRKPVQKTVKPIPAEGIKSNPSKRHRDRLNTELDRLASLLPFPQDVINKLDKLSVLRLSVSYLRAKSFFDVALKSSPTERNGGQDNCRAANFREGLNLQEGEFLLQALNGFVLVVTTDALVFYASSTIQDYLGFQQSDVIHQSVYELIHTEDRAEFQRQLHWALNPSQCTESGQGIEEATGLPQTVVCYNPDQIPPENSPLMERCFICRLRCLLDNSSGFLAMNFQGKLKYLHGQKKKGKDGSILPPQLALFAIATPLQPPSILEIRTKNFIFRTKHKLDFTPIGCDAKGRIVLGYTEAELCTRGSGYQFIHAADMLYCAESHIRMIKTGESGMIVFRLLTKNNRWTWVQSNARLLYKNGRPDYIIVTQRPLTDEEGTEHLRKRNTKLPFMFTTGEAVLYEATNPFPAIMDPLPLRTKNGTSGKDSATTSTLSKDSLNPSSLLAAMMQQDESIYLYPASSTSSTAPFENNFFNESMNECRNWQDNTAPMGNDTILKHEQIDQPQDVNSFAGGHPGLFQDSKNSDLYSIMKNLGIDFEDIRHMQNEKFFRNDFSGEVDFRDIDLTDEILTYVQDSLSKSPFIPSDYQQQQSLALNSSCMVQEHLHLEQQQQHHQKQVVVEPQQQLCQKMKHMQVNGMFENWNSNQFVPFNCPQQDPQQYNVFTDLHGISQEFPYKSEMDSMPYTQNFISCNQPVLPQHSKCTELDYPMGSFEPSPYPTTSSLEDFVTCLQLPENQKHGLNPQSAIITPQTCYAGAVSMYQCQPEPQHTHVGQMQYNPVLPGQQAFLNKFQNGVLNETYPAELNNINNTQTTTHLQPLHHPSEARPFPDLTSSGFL
Sequence of Transcription factor E2F1 (Homo sapiens) (Q01094 whole entry, looked up): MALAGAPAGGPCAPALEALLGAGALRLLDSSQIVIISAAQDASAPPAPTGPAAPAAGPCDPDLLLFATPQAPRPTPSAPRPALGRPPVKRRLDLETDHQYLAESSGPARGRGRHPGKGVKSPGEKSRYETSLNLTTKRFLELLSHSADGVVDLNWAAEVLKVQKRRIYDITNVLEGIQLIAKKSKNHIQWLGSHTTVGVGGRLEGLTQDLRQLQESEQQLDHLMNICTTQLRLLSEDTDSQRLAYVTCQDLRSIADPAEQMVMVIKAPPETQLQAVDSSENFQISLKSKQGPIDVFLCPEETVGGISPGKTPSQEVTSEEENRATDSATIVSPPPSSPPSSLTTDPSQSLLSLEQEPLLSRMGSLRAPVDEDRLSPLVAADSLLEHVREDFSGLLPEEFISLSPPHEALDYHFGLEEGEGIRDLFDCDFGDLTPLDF
Sequence of Retinoic acid receptor alpha (Homo sapiens) (P10276 whole entry, looked up): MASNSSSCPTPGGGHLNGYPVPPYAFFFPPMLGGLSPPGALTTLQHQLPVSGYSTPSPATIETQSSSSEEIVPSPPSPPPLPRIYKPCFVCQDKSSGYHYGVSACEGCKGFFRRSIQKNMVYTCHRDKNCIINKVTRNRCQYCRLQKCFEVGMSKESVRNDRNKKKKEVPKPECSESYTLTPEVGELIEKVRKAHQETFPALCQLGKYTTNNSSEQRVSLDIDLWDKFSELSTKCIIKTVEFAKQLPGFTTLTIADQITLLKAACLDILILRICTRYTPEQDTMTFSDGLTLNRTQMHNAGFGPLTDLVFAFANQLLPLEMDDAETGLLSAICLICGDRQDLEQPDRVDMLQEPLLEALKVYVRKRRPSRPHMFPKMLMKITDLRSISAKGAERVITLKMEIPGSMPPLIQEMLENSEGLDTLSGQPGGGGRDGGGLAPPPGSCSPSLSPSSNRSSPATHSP
Sequence of CCAAT/enhancer-binding protein beta (Homo sapiens) (P17676 whole entry, looked up): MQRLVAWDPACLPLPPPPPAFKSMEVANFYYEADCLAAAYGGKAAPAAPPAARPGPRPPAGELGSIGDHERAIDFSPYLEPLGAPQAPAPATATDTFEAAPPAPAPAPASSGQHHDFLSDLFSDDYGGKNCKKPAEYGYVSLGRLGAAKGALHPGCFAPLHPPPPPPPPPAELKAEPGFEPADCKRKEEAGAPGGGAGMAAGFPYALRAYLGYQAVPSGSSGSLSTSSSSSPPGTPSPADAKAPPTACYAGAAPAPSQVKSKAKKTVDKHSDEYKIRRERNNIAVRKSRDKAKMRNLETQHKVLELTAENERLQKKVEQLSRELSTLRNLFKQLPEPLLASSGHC

A word on the AC50: it is the midpoint of the concentration-response curve, whichever way the signal moves. `CC(C)(OOC(C)(C)c1ccccc1)c1ccccc1`: the half-maximal activity concentration (AC50) is 57.4 µM (active) in [1]; 48.7 µM (active) in experiment [2]; 63.9 µM (active) in experiment [3]; 57.5 µM (active) in [5]; 48.5 µM (active) in [7]; 61.9 µM (active) in experiment [12]. The AC50 is 100 µM (active) in [14] and 59.1 µM (active) in experiment [18]. In addition, the compound was called inactive in [4], in [6], in experiment [8], in experiment [9], in experiment [10] and in experiment [11]. The outcome in [13], in experiment [15], in experiment [16] and in experiment [17] was inactive.
With `N#CC(Br)(Br)C(N)=O`, the result in experiment [1], in experiment [2], in experiment [3], in experiment [5], in [6] and in experiment [7] was inactive. Further, the outcome in [8], in experiment [9], in experiment [10], in experiment [11], in [12] and in [13] was inactive. For the same compound, the outcome in [14], in experiment [15], in [16], in experiment [17] and in experiment [18] was inactive. The AC50 in experiment [4] is 55.2 µM (active).
`CCCCCCCCn1sccc1=O`: the AC50 in [1] was 14.4 µM (active); in [2], 19.1 µM (active); in [7], 11.6 µM (active); in experiment [12] it was 18.2 µM (active); in experiment [14] it was 14.8 µM (active); in [16], 18.3 µM (active). The concentration at half-maximal activity (AC50) in experiment [17] is 18.4 µM (active); in [18] it was 16.9 µM (active). For the same compound, the result in experiment [19], in [3], in [4], in experiment [6], in experiment [9] and in [10] was inactive. Further, the compound was classed as inactive in [11], in experiment [13], in experiment [20] and in experiment [15].
